Values without a mark were called inactive. Results filed as inconclusive are left out. Where a call stands in place of a potency, no number is given. The source made the active and inactive calls. Unless noted, calls follow the shape of the dose curve; as a rule, active = well fitted curve in the direction sought with a large enough effect; inconclusive = small, poorly fitted or top-dose-only effect, or another doubt; inactive = no such curve, though single readings can be large; an effect the other way counts as inactive or inconclusive.
Experiments:
[1] = biological target: Beta-2 adrenergic receptor (Homo sapiens) (UniProt P07550); test: qHTS validation assay of beta-arrestin-biased ligands of beta2-adrenergic receptor (AID 485366)
Procedure, shortened: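 Agonism was measured as beta-arrestin recruitment to recombinant beta2-AR, releasing tTA to drive luciferase. Cells were exposed for 18 hr at 37 degrees C to a series up to 46 microM. %Activity from corrected luminescence gave concentration-response curves.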

[2] = biological target: ATP-dependent 6-phosphofructokinase (Trypanosoma brucei brucei) (UniProt O15648); test: qHTS Validation Assay to Find Inhibitors of T. brucei phosphofructokinase (AID 485368)
Procedure, shortened: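 ADP-Glo luminescence, two-step: residual ATP depleted, then ADP converted to ATP for luciferase. Enzyme 1.25 nM, F6P 0.5 mM, ATP 0.1 mM, pH 8.0 TEA buffer, 45 min RT. Curves fitted and classed by quality and efficacy.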

[3] = biological target: Thioredoxin reductase 1, cytoplasmic (Rattus norvegicus) (UniProt O89049); test: qHTS Assay for Substrates of Mammalian Selenoprotein Thioredoxin Reductase 1 (TrxR1) (AID 488772);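 also: series mostly up to about 57 µM; a drop in NADPH fluorescence below the no-compound background marks a TrxR1 substrate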
Procedure, shortened: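 In this dual-purpose format, potential substrates are identified from the first fluorescence read after selenite addition, not from the 8-minute delta. Rat enzyme is preincubated with NADPH and then with compound at ~22 deg C.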

[4] = biological target: Thioredoxin reductase 1, cytoplasmic (Rattus norvegicus) (UniProt O89049); test: qHTS Assay for Inhibitors of Mammalian Selenoprotein Thioredoxin Reductase 1 (TrxR1) (AID 488773); conditions: Potency: inhibition;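 also: drop in NADPH fluorescence over an 8 min run after selenite addition; series mostly up to about 57 µM; nearly all actives have a fitted effect of over 40% in size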
Procedure, shortened: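 Inhibition is scored from the loss of NADPH fluorescence between first and last reads of an 8-min kinetic run. Selenite (400 uM) was the substrate, added after 15 min compound preincubation at room temperature.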

[5] = biological target: M-phase phosphoprotein 8 (Homo sapiens) (UniProt Q99549); test: qHTS Validation Assay for Inhibitors for MPP8 Chromodomain Interactions with Methylated Histone Tails (AID 488949);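 also: AlphaScreen signal from MPP8 chromodomain bound to biotinylated H3K9me3 peptide; top concentration of the series differs between compounds; nearly all actives have a fitted effect of over 55% in size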
Procedure, shortened: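 Disruption of the preformed MPP8–trimethyl-H3K9 peptide complex (both 50 nM, 30 min, RT) is measured after 30 min compound exposure, using AlphaScreen proximity beads; aurintricarboxylic acid titration serves as plate control.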

[6] = biological target: Chromobox protein homolog 1 (Homo sapiens) (UniProt P83916); test: qHTS Validation Assay for Inhibitors of HP1-beta Chromodomain Interactions with Methylated Histone Tails (AID 488953);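 also: loss of AlphaScreen luminescence from HP1-beta binding biotinylated H3K9me3 peptide; series mostly up to about 110 µM; nearly all actives have a fitted effect of over 50% in size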
Procedure, shortened: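 Compounds pinned into a preassembled complex of HP1-beta and trimethyl-K9 histone H3(1-18) biotin peptide (50 nM each; PBS pH 7.4, 0.01% Tween-20). After 30 min, bead-based AlphaScreen detection followed.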

[7] = biological target: Methanococcus maripaludis chaperonin (MmCpn) (UniProt Q6LX38); test: High-Throughput Screening for Modulators of Cytosolic Chaperonin Activity: MmCpn Primary Screen (AID 488978);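 also: 50 nM MmCpn enzyme hydrolysing 30 µM ATP at 37 °C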
Procedure, shortened: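 Measures ATPase turnover of the M. maripaludis chaperonin (50 nM final) against 30 uM ATP over 10 min at 37C, with compound added 5 min beforehand at room temperature. ADP is quantified by HTRF immunodetection.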

[8] = biological target: D(1A) dopamine receptor (Homo sapiens) (UniProt P21728); test: HTS Assay for Allosteric Agonists of the Human D1 Dopamine Receptor: Primary Screen for Agonists (AID 488981)
Procedure, shortened: (§1)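 Tetracycline-induced HEK293 Trex D1 cells with forced coupling to calcium, loaded with no-wash calcium dye; kinetic fluorescence read 180 s after compound addition for agonism, then a further 180 s after an EC20 dopamine challenge for potentiation.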

[9] = biological target: D(1A) dopamine receptor (Homo sapiens) (UniProt P21728); test: HTS Assay for Allosteric Agonists of the Human D1 Dopamine Receptor: Primary Screen for Potentiators (AID 488982); also: potency is read from the fitted curve at half-maximal effect
Procedure, shortened: as §1

[10] = biological target: D(1A) dopamine receptor (Homo sapiens) (UniProt P21728); test: HTS Assay for Allosteric Agonists of the Human D1 Dopamine Receptor: Primary Screen for Antagonists (AID 488983);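 also: calcium flux response to an EC80 dopamine challenge measured with no-wash dye; nearly all actives have a fitted effect of over 65% in size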; also: potency is read from the fitted curve at half-maximal effect
Procedure, shortened: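 In this primary screen, compounds are applied to calcium-dye-loaded HEK293 T-REx cells with force-coupled D1 expression induced overnight at 30 C. An EC80 of dopamine follows the 180 s compound phase, and calcium is monitored for a further 180 s.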

[11] = Validation screen for small molecules that induce genotoxicity in human embryonic kidney (HEK293T) cells expressing luciferase-tagged ELG1 (AID 493106)
Procedure, shortened: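 In this validation screen, increased ELG1-luciferase signal flags compounds causing genetic stress. HEK293T reporter cells are treated 16 hr (37 °C, 5% CO2), developed with ONE-Glo for 30 min at room temperature, and imaged on a CCD-based reader.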

[12] = biological target: ATPase family AAA domain-containing protein 5 (Homo sapiens) (UniProt Q96QE3); test: Validation screen for small molecules that inhibit ELG1-dependent DNA repair in human embryonic kidney (HEK293T) cells expressing luciferase-tagged ELG1 (AID 493107); also: nearly all actives have a fitted effect of over 70% in size; also: potency is read from the fitted curve at half-maximal effect
Procedure, shortened: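 Compounds reducing 5-fluorouridine-driven ELG1-luciferase signal in HEK293T cells were scored; exposure lasted 16 hr at 37 °C with luminescence detected via ONE-Glo.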

[13] = Quantitative high throughput screen for delayed death inhibitors of the malarial parasite plastid, 48 hour incubation (AID 488752); also: nearly all actives have a fitted effect of over 65% in size
Procedure, shortened: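 Cultures: infected erythrocytes at final 2% hematocrit and 0.1% parasitemia in Albumax-supplemented RPMI. Parasites express integrated firefly luciferase. Incubation with compound lasts 48 h before luminescent detection of remaining reporter activity.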

[14] = biological target: Flap endonuclease 1 (Homo sapiens) (UniProt P39748); test: qHTS Validation Assay for the Inhibitors of Human Flap endonuclease 1 (FEN1) (AID 488816)
Procedure, shortened: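 Enzyme reagent 10 nM; cpds pinned; 15 min RT preinc.; substrate 50 nM final; reads t=0 and 15 min; no-enzyme buffer wells as neg. control; normalized data, 4-parameter Hill fit.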

[15] = biological target: Transient receptor potential cation channel subfamily V member 1 (Homo sapiens) (UniProt Q8NER1); test: HTS Assay for Compounds that Act as Enhancers of the Vanilloid Receptor 1 (AID 488979)
Procedure, shortened: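 TRPV1 cells loaded with Fluo-8 calcium dye; compound added and Ca2+ signal (ex 480/em 520 nm) followed 3 min, then capsaicin at EC20 added and read 2 more min to detect enhancement.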

[16] = biological target: Thyrotropin receptor (Homo sapiens) (UniProt P16473); test: qHTS Assay for Antagonists of the Thyroid Stimulating Hormone Receptor (AID 488980); also: series mostly up to about 58 µM
Procedure, shortened: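 Cells expressing human TSHR (HEK293) are dispensed in HBSS/HEPES containing 70 uM RO 20-1724, compound is added, then TSH at EC80 (4 nM final). Antibody in lysis buffer follows, 30 minutes at room temperature before HTRF detection.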

[17] = biological target: Thyrotropin-releasing hormone receptor (Homo sapiens) (UniProt P34981); test: qHTS for Small Molecule Agonists and Allosteric Enhancers of Human TRH Receptor: Validation Screen for Agonists (AID 493127;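 active = calcium activation more than 3 SD above the typical response in the agonist read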;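 also: intracellular calcium rise by fluo-8 fluorescence before TRH EC20 addition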); conditions: TRH receptor agonist cell assay; at 2 µM; hits give high values
Procedure, shortened: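 Kinetic fluorescence assay of agonist-induced calcium release: overnight-plated TRHR cells, room-temperature fluo-8 loading, baseline then compound addition with per-second reads.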

[18] = Quantitative high throughput screen for delayed death inhibitors of the malarial parasite plastid, 96 hour incubation (AID 488745); also: series mostly up to about 29 µM; nearly all actives have a fitted effect of over 70% in size
Procedure, shortened: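 Two-generation (96 h) exposure of luciferase-reporter P. falciparum in erythrocytes, 2% hematocrit, 0.1% parasitemia final, 37 C, 5% CO2, RPMI 1640 with 0.5% Albumax. Growth inhibition scored by reduced luminescence.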

Sequence of ATP-dependent 6-phosphofructokinase (Trypanosoma brucei brucei) (O15648 whole entry, looked up): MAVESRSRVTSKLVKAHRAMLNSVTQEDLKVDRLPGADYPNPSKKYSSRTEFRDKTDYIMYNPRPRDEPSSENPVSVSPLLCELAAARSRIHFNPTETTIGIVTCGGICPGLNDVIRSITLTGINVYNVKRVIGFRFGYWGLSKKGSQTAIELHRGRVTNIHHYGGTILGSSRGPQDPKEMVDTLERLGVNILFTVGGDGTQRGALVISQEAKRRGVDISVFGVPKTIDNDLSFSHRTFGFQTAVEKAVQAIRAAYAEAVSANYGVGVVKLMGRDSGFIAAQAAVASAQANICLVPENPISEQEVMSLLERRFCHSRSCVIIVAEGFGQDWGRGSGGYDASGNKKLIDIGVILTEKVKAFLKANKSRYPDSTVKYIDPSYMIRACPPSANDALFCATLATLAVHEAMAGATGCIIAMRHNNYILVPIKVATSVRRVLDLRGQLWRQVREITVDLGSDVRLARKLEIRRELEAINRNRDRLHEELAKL
Sequence of Flap endonuclease 1 (Homo sapiens) (P39748 whole entry, looked up): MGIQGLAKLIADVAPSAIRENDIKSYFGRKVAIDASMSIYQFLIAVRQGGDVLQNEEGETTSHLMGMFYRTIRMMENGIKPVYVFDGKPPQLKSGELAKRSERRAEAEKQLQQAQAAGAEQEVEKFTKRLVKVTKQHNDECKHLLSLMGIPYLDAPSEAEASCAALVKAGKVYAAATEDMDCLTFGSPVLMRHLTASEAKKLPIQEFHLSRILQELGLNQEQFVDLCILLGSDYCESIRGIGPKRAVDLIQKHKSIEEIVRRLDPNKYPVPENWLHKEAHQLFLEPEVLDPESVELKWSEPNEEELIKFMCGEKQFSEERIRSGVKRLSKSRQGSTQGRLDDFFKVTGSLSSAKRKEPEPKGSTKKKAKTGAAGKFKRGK
Sequence of ATPase family AAA domain-containing protein 5 (Homo sapiens) (Q96QE3 whole entry, looked up, the tested form may be a part): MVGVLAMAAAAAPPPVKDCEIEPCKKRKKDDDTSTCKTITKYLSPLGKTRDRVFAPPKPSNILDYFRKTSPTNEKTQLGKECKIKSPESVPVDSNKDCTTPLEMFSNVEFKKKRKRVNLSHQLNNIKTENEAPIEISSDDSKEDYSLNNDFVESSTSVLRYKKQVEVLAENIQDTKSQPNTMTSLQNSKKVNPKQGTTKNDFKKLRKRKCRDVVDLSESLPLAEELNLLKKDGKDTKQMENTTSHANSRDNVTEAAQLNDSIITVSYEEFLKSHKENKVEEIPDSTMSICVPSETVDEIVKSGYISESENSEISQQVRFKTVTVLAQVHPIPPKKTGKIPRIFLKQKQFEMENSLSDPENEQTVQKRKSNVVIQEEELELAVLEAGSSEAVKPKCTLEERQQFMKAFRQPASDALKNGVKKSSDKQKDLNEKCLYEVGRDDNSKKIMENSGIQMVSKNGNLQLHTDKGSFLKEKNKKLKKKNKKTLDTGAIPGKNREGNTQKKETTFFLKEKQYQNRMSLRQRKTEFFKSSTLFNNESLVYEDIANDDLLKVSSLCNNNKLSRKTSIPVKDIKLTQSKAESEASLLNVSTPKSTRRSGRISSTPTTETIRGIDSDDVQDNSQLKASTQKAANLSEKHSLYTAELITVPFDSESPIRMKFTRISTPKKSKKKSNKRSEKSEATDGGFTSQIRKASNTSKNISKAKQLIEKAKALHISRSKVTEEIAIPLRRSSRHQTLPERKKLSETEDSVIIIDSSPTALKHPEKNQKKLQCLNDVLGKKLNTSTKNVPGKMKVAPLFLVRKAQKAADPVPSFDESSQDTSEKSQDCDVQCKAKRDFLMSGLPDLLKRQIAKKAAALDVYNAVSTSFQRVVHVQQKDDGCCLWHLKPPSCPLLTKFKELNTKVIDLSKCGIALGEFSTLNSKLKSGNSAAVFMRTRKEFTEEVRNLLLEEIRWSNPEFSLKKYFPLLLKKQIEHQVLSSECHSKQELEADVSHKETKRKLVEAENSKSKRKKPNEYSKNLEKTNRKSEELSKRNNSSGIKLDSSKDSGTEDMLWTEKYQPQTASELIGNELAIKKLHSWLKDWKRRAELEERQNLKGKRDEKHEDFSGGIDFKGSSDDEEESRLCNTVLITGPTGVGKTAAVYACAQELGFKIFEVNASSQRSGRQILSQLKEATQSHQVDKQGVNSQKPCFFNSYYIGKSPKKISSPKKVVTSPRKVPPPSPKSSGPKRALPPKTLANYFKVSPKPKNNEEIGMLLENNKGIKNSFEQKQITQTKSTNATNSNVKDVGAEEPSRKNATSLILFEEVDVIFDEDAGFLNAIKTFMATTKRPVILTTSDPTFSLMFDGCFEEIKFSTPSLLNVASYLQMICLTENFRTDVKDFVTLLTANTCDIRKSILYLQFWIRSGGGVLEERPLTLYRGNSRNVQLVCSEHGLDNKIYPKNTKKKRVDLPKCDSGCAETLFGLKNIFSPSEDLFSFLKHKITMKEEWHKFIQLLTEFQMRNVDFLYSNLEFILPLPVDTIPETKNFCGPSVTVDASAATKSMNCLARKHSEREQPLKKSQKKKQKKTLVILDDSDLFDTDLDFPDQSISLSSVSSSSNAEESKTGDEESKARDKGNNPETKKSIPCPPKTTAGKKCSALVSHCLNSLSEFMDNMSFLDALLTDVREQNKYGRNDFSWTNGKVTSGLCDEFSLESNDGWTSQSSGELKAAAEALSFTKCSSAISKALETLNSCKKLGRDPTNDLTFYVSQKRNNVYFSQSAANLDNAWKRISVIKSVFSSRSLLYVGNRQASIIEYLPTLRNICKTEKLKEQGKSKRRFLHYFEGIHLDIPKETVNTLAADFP
Sequence of Beta-2 adrenergic receptor (Homo sapiens) (P07550 whole entry, looked up): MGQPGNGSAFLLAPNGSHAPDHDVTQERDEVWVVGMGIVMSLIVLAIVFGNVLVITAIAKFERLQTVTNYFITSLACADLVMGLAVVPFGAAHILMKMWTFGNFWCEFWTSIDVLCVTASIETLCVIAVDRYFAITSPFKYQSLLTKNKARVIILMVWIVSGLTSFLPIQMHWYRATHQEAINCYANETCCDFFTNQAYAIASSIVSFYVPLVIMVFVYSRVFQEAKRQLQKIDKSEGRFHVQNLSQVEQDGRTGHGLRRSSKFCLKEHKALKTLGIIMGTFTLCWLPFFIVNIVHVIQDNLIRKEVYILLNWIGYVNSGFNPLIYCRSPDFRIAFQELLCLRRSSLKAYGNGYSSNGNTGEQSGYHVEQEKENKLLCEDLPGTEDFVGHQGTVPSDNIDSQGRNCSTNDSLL
Sequence of Transient receptor potential cation channel subfamily V member 1 (Homo sapiens) (Q8NER1 whole entry, looked up): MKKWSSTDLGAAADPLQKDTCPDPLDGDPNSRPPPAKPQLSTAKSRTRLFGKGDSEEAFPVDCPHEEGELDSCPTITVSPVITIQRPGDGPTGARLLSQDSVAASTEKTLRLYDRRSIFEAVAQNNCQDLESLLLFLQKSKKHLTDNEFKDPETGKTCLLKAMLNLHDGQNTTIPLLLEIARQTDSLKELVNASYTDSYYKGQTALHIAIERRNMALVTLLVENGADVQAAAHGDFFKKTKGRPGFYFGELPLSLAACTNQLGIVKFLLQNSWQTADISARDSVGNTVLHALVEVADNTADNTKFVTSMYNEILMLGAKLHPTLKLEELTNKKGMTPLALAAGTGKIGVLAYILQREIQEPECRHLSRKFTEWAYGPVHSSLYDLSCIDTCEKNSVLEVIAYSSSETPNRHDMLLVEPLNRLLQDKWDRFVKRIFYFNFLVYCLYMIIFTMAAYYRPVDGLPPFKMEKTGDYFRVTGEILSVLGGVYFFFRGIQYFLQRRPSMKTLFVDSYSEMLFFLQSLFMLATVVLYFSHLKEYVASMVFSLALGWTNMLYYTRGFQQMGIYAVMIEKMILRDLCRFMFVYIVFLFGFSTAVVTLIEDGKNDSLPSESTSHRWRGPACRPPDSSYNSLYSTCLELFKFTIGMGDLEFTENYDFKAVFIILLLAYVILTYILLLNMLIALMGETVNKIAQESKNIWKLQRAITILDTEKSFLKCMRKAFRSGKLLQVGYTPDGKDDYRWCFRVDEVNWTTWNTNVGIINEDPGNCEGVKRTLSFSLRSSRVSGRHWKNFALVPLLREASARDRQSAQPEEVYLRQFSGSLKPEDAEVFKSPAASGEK
Sequence of Thyrotropin receptor (Homo sapiens) (P16473 whole entry, looked up): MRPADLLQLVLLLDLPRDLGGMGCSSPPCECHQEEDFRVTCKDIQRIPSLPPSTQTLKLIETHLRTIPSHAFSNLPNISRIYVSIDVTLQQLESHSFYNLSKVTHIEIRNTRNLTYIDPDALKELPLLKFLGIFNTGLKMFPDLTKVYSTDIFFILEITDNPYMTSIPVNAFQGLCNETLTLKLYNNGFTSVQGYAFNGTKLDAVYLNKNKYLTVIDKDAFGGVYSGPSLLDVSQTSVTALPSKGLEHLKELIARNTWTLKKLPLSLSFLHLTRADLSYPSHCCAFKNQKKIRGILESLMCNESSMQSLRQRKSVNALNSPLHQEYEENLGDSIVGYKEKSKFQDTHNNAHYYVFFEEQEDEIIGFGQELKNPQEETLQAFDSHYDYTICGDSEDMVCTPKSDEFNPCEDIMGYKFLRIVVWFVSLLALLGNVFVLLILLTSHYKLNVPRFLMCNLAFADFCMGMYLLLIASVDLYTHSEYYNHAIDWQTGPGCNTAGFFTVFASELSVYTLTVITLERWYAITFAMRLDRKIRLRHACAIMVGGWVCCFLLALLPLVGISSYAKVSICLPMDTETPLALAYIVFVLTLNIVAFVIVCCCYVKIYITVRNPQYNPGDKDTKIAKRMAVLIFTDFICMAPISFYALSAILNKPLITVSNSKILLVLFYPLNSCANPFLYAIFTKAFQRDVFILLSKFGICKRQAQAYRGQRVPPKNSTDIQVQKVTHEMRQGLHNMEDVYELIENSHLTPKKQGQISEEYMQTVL
Sequence of Chromobox protein homolog 1 (Homo sapiens) (P83916 whole entry, looked up): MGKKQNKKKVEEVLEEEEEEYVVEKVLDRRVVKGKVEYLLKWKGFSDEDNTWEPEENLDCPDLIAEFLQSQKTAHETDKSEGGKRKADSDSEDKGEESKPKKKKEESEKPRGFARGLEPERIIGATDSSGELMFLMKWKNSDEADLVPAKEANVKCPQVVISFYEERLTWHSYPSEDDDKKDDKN

SMILES	outcome [1]	Potency [2]	outcome [3]	Potency [4]	Potency [5]	Potency [6]	outcome [7]	Potency [8]	Potency [9]	Potency [10]	Potency [11]	Potency [12]	Potency [13]	Potency [14]	outcome [15]	outcome [16]	activation [17]	Potency [18]
Cc1nc2n(c(=O)c1CCN1CCC(c3noc4cc(F)ccc34)CC1)CCCC2O (stereo unspecified)	inactive	inactive	inactive	inactive	inactive	inactive	inactive	inactive	inactive	1 µM (active)	inactive	inactive	–	–	–	–	–	–
COc1ccc(-c2ccc(N)[n+](CCCC(=O)O)n2)cc1	inactive	inactive	inactive	inactive	inactive	inactive	inactive	inactive	inactive	inactive	inactive	inactive	inactive	inactive	inactive	inactive	1%	–
CCCCOC(=O)NS(=O)(=O)c1sc(CC(C)C)cc1-c1ccc(Cn2c(CC)nc3c(C)cc(C)nc32)cc1	inactive	inactive	–	inactive	inactive	inactive	inactive	inactive	inactive	–	inactive	8.2 µM (active)	–	inactive	inactive	inactive	–	inactive
CCN(c1nc(N)c(C(=O)N=C(N)N)nc1Cl)C(C)C	inactive	inactive	inactive	inactive	inactive	–	inactive	inactive	–	–	–	inactive	inactive	inactive	inactive	inactive	2.31%	–
COC(=O)C1=C(C)NC(C)=C([N+](=O)[O-])C1c1ccccc1C(F)(F)F (stereo unspecified)	inactive	inactive	inactive	inactive	inactive	–	inactive	inactive	inactive	inactive	–	inactive	–	inactive	inactive	inactive	-3.94%	–
N[C@H](C(=O)O)[C@H](Cc1ccccc1)C(=O)O	inactive	inactive	inactive	inactive	inactive	inactive	inactive	inactive	–	inactive	inactive	inactive	–	inactive	–	–	–	–
Nc1ccc(CCNc2ncnc3c2ncn3C2OC(CO)C(O)C2O)cc1 (stereo unspecified)	inactive	inactive	inactive	inactive	inactive	inactive	inactive	inactive	inactive	inactive	–	inactive	inactive	inactive	inactive	inactive	1.06%	–
CNC(=O)c1cc2c(cn1)[nH]c1ccccc12	inactive	inactive	inactive	inactive	inactive	–	inactive	inactive	–	inactive	–	–	–	inactive	inactive	inactive	0.75%	–
COc1cc([C@@H]2c3cc4c(cc3[C@H](O)C3COC(=O)[C@@H]32)OCO4)cc(OC)c1OC (stereo partly specified)	inactive	inactive	inactive	inactive	inactive	inactive	inactive	inactive	inactive	inactive	–	inactive	–	inactive	inactive	inactive	–	–
C=CCNc1ncnc2ccc(Br)cc12	inactive	inactive	inactive	inactive	inactive	inactive	inactive	inactive	–	inactive	inactive	7.3 µM (active)	–	inactive	–	–	–	–
O=c1[nH]c2ccccc2c2ccccc12	inactive	inactive	inactive	inactive	inactive	inactive	–	inactive	inactive	inactive	inactive	inactive	inactive	inactive	–	inactive	-4.5%	–
C=C1C[C@@]23CC[C@H]4[C@@](C)(CCC[C@@]4(C)C(=O)O)[C@@H]2CC[C@]1(O)C3	inactive	inactive	inactive	inactive	inactive	inactive	inactive	inactive	inactive	inactive	inactive	inactive	–	inactive	–	–	–	–
N[C@@H](Cc1ccc(F)cc1)C(=O)O	inactive	inactive	inactive	inactive	inactive	inactive	inactive	inactive	–	inactive	inactive	–	–	–	inactive	inactive	0.125%	–
Fc1ccc(CN(C2=NCCN2)c2c(Cl)cccc2Cl)cc1	inactive	inactive	inactive	inactive	inactive	inactive	inactive	inactive	inactive	inactive	inactive	–	–	inactive	–	inactive	1.31%	–
CC#CCOC(=O)c1c(C)nc2sc3c(c2c1N)CCC(O)C3 (stereo unspecified)	inactive	inactive	inactive	inactive	inactive	inactive	inactive	inactive	inactive	inactive	inactive	inactive	–	inactive	inactive	inactive	0.438%	–
OC[C@H]1NC[C@@H](O)[C@@H]1O	inactive	inactive	inactive	inactive	inactive	inactive	inactive	inactive	inactive	inactive	inactive	inactive	inactive	inactive	inactive	–	1.19%	–
C[C@@H](NCCc1ccc(O)cc1)[C@@H](O)c1ccc(O)cc1	inactive	inactive	inactive	inactive	inactive	inactive	inactive	inactive	inactive	–	inactive	inactive	inactive	inactive	inactive	inactive	1.12%	–
CC(=O)O[C@H]1Cc2ccccc2N(C(N)=O)c2ccccc21	inactive	inactive	inactive	inactive	inactive	–	inactive	inactive	inactive	inactive	inactive	inactive	–	inactive	–	–	–	–
CN1CC(O)C(O)C(O)C1CO (stereo unspecified)	inactive	inactive	inactive	inactive	inactive	inactive	inactive	inactive	inactive	inactive	inactive	inactive	–	inactive	–	–	–	–
CC(=O)SC1CC2=CC(=O)CC[C@]2(C)C2CC[C@@]3(C)C(CC[C@@]34CCC(=O)O4)C12 (stereo partly specified)	inactive	inactive	inactive	inactive	inactive	inactive	inactive	inactive	–	inactive	inactive	7.3 µM (active)	–	inactive	–	–	–	–
CCCC[C@@]1(C2CCCC2)Cc2cc(OCC(=O)O)c(Cl)c(Cl)c2C1=O	inactive	inactive	–	inactive	inactive	inactive	inactive	inactive	inactive	inactive	inactive	inactive	–	inactive	inactive	inactive	1.19%	inactive
COc1ccccc1N1CCN(CCN(C(=O)c2ccc(F)cc2)c2ccccn2)CC1	inactive	inactive	inactive	inactive	inactive	–	inactive	inactive	inactive	–	inactive	–	–	–	inactive	inactive	0.312%	inactive
NOCC(=O)O	inactive	inactive	inactive	inactive	inactive	inactive	inactive	inactive	–	inactive	inactive	inactive	–	inactive	inactive	inactive	0.25%	–
Brc1c(Br)c(Br)c2[nH]cnc2c1Br	inactive	inactive	inactive	inactive	inactive	inactive	inactive	inactive	–	inactive	inactive	4.61 µM (active)	–	–	–	–	–	–
CC1=C(/C=C/C(C)=C/C=C/C(C)=C\C(=O)O)C(C)(C)CCC1	inactive	inactive	inactive	–	inactive	inactive	inactive	inactive	inactive	–	inactive	–	–	inactive	–	–	0.75%	–
Nc1ccc(N2C(=O)c3ccccc3C2=O)c(Cl)c1	inactive	–	inactive	inactive	inactive	inactive	inactive	inactive	inactive	inactive	inactive	inactive	inactive	inactive	inactive	inactive	-4.94%	inactive
O=C(O)c1cc(=O)cc(C(=O)O)[nH]1	inactive	–	inactive	inactive	inactive	inactive	inactive	inactive	inactive	inactive	inactive	inactive	inactive	inactive	inactive	inactive	0.75%	inactive
CN(C)CCCc1cc(C(=O)Nc2ccc(-c3ccncc3)cc2)ccc1O	inactive	inactive	inactive	inactive	inactive	–	inactive	inactive	inactive	–	inactive	inactive	–	–	–	–	–	–
O=C(O)C1CCCNC1 (stereo unspecified)	inactive	–	inactive	inactive	inactive	inactive	inactive	inactive	2.31 µM (active)	inactive	–	inactive	inactive	inactive	inactive	inactive	–	inactive

— PubChem BioAssay (NCATS)
